Source: PubChem BioAssay (EPA / NIEHS)
The source made the active and inactive calls. Rule for the calls: active = hit-call score of the fitted dose curve at least 0.9, where 1 is the maximum; inactive = score below 0.9.

Assay: CCTE_Shafer_MEA_acute_burst_number: CCTE's Neural Acute Assay for Single-Electrode Bursts, Shafer Lab (AID 2284013)
Experimental: CCTE_Shafer_MEA_acute assay is conducted using Axion Biosystems 48 well microelectrode array (MEA) plates and Maestro recording system. Each well of the MEA plate contains a grid of 16 microelectrodes embedded in the culture surface. Electrically active cells, such as neurons, can be cultured over the electrodes, and electrical activity in these cells can be recorded extracellularly. The spontaneous firing of neurons is captured from each electrode on a microsecond timescale providing both temporally and spatially precise data. […] The CCTE_Shafer_MEA_acute assay uses primary cultures of rat cortical neurons. As these cultures mature over time, neural networks develop functional activity and form cohesive networks in which electrical activity can be highly coordinated. Baseline 40-minute recordings are made on days post-plating 13 or 15, followed by a secondary 40-minute recording after chemical exposure.CCTE_Shafer_MEA_acute_burst_number is a component of the CCTE_Shafer_MEA_acute assay. It measures the total number of single-electrode bursts (temporally-clustered groups of action potential firing) during a recording in a microelectrode array (MEA) using Axion Biosystems Maestro 768 channel amplifier with the AxIS adaptive spike detector. The recordings before and after chemical treatment are used to calculate a percent change in the burst number in each well.Data from the assay component CCTE_Shafer_MEA_acute_burst_number was analyzed into 1 assay endpoint. This assay endpoint, CCTE_Shafer_MEA_acute_burst_number, was analyzed in the negative analysis fitting direction relative to DMSO as the negative control and baseline of activity. Using a type of functional reporter, gain or loss-of-signal activity can be used to understand electrical activity.
Spontaneous activity in the cortical cultures was recorded using an Axion Biosystems Maestro 768 channel amplifier and Axion Integrated Studios (AxIS) v1.8 (or later) software. The amplifier recorded from all channels simultaneously (gain = 1200 x; sampling rate = 12.5 kHz/channel): raw signals were filtered with a Butterworth band-pass filter (300-5000 Hz), which filters out slower local field potentials leaving only fast potentials, i.e., "spikes", arising from extracellular currents associated with action potentials (Pine 2006; Wheeler and Nam 2011). On-line spike detection of filtered signals was conducted with the AxIS adaptive spike detector, using a threshold of 8x the root mean squared (rms) noise on each channel. Any electrodes with rms noise levels greater than 5 uV were grounded (e.g., no data were recorded). Once grounded, an electrode was grounded for the duration of the experiment. All recordings were conducted at 37 C. Wells were deemed usable if on the day of the exposure >/= 10 electrodes were active (defined as >/= 5 spikes/min). On DIV 13 or 15, a minimum of three wells from one cortical culture preparation were treated with each compound (0.03-40 uM). Prior to recording baseline activity, each mwMEA plate was placed in the Maestro at 37 C and allowed to sit for 20 min while firing rates stabilized. Baseline activity (40 min) was recorded before the addition of each compound. An additional 40 min of spontaneous activity was recorded in the presence of each compound. Changes in network parameters relative to baseline were assessed following compound treatment.

Row | SMILES | AC50 | outcome
1 | CCCCCCCCc1ccc(O)cc1 | 2.53 µM (active) | –
2 | CC(=O)OC(c1ccccc1)C(Cl)(Cl)Cl (centres undefined) | – | inactive
3 | O=C(O)C(Cl)(Cl)Cl | – | inactive
4 | CCC(=O)C(CC(C)N(C)C)(c1ccccc1)c1ccccc1 (centres undefined) | – | inactive
5 | C=C(C)C(=O)[O][Sn]([CH2]CCC)([CH2]CCC)[CH2]CCC | 0.0118 µM (active) | –
6 | O=C(Nc1ccc2[nH]ccc2c1)c1cc2cc(F)ccc2n1Cc1cccc(F)c1 | – | inactive
7 | CC(C)(OO)c1ccccc1 | – | inactive
8 | CC(=O)[O][Hg][c]1ccccc1 | 0.91 µM (active) | –
9 | CCC(C)(C)c1ccc(O)c(C(C)(C)CC)c1 | 5.29 µM (active) | –
10 | ClC1(Cl)C2(Cl)C3(Cl)C4(Cl)C(Cl)(Cl)C5(Cl)C3(Cl)C1(Cl)C5(Cl)C24Cl (centres undefined) | – | inactive
11 | O=C1C2(Cl)C3(Cl)C4(Cl)C(Cl)(Cl)C5(Cl)C3(Cl)C1(Cl)C5(Cl)C24Cl (centres undefined) | 3.27 µM (active) | –
12 | C[C@]12CCC(=O)C[C@@H]1CC[C@@H]1[C@@H]2CC[C@]2(C)[C@@H](O)CC[C@@H]12 | – | inactive
13 | CCN1CCC2(CC1)COc1cc3c(cc12)N(C(=O)c1ccc(-c2ccc(-c4nnc(C)o4)cc2C)cc1)CC3 | – | inactive
14 | CC(C)(C)CC(C)(C)c1ccc(O)cc1 | – | inactive
15 | CC(C)(C)c1cc(O)ccc1O | – | inactive
16 | CC(C)(c1ccccc1)c1ccc(O)c(C(C)(C)c2ccccc2)c1 | – | inactive
17 | COC(=O)Cc1ccccc1 | – | inactive
18 | CCOP(=S)(OCC)SCSP(=S)(OCC)OCC | – | inactive
19 | O=C(O)C(F)(F)C(F)(F)C(F)(F)C(F)(F)C(F)(F)C(F)(F)C(F)(F)C(F)(F)C(F)(F)C(F)(F)F | – | inactive
